Results on two compounds are retold here after PubChem BioAssay AID1649 (The Scripps Research Institute Molecular Screening Center, 2009).

This assay can be described thus: NPY-Y2 potentiators or agonists, counter-screen for NPY-Y1 potentiator project, cell-based, fluorescence (AID 1649). The following applies: HEK293-CNG cells, membrane-potential fluorescence (FLIPR), 1536-well; at 3.6 µM; active compounds read high.

The other results are listed elsewhere or left out. Values without a mark were called inactive. Cut-off read from the data, not from the text of the source: active = activation above about 33%; inactive = the rest.

Regarding `CSC1=NP(=S)(SC)N(C)c2nc3n(c21)CCC3` (configuration not stated), the activation was 3.63%.
For the compound `Cc1nn(Cc2ccccc2Cl)c(Cl)c1C(=O)OC(C(=O)NC(N)=O)C(C)C` (configuration not stated), the activation is 23.6%.
